Laboratory results from PubChem BioAssay (Tox21).
Values without a mark were called inactive. Inconclusive results are not listed. A call without a number means that no potency is given here. Activity calls are given as the source filed them. Unless noted, the call rests on the fitted dose curve; in most records, active means well fitted curve in the direction sought with a large enough effect in the repeat runs; inconclusive means weak or mixed curves; inactive means no such curve, though single readings can be large; an effect the other way counts as inactive or inconclusive.

How the values were obtained:
[1] = Human pregnane X receptor (PXR) small molecule agonists, qHTS cell viability counter screen (AID 1346977); further: nearly all actives have a fitted effect of over 50% in size
Method in brief: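 After a 5hr pre-incubation, PXR-Luc HepG2 cells received compounds plus positive control in DMSO and were kept 24hr at 37C. Cell viability was quantified by fluorescence from CellTiter-Fluor added for the final hour.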

[2] = Caspase-3/7 induction in HepG2 cells by small molecules, qHTS assay (AID 1346978); further: nearly all actives have a fitted effect of over 15% in size
Method in brief: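 Wild-type HepG2 cells, 2,000/well, settled 5 hr at 37 C and 5% CO2, then compound-treated for 17 hr; caspase-3/7 activity read by luminescent Caspase-Glo 3/7 after 30 min at room temperature.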

[3] = Caspase-3/7 induction in CHO-K1 cells by small molecules, qHTS cell viability counter screen (AID 1346979); further: nearly all actives have a fitted effect of over 35% in size
Method in brief: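 Multiplexed with Caspase-Glo 3/7 in CHO-K1 cells, this counter screen added CellTiter-Fluor after 16hr of compound exposure and recorded fluorescence 1hr later.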

[4] = Caspase-3/7 induction in CHO-K1 cells by small molecules, qHTS assay (AID 1346980); further: nearly all actives have a fitted effect of over 15% in size
Method in brief: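 Wild-type CHO-K1 cells exposed to compounds for 17hr at 37 C, 5% CO2. Caspase-3/7 activity then measured by Caspase-Glo 3/7 luminescence after 30min at room temperature.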

[5] = Caspase-3/7 induction in HepG2 cells by small molecules, qHTS cell viability counter screen (AID 1346981); further: series mostly up to about 92 µM; nearly all actives have a fitted effect of over 30% in size
Method in brief: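 HepG2, WT, 2,000 cells/well; 5 hr pre-incubation 37 C/5% CO2; compound pin-transferred from DMSO; 16 hr exposure; CellTiter-Fluor, 1 hr; fluorescence read.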

[6] = target: Nuclear receptor subfamily 1 group I member 2 (Homo sapiens) (UniProt O75469); test: Human pregnane X receptor (PXR) small molecule agonists, qHTS assay (AID 1346982); further: nearly all actives have a fitted effect of over 35% in size; further: potency means the concentration at half of the fitted maximal effect
Method in brief: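 Luciferase signal from ONE-Glo (30 min, room temperature) measured activation of hPXR-driven CYP3A4 reporter expression in PXR-Luc HepG2 cells treated with compounds for 24 hr at 37 C.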

[7] = target: Acetylcholinesterase (Homo sapiens) (UniProt P22303); test: Acetylcholinesterase (AChE) small molecule antagonists: colormetric cell-based qHTS assay (AID 1347395; calls by dose curve; further: nearly all actives have a fitted effect of over 30% in size; further: potency means the concentration at half of the fitted maximal effect)
Method in brief: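 In this cell-based qHTS, attached SH-SY5Y cells were treated with test chemicals for 30 min, after which acetylthiocholine hydrolysis was followed by DTNB colour development over 90 min at 37 C.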

[8] = target: Acetylcholinesterase (Homo sapiens) (UniProt P22303); test: Acetylcholinesterase (AChE) small molecule antagonists: enzyme-based qHTS assay (AID 1347397; calls by dose curve; further: nearly all actives have a fitted effect of over 55% in size); details: Potency: AChE enzyme activity inhibition; outcome: AChE enzyme activity inhibition
Method in brief: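 Enzyme inhibition was scored from DTNB-detected thiocholine formed by recombinant human AChE acting on acetylthiocholine. The 30 min compound preincubation and 10 min substrate reaction were both run at room temperature, with DMSO as vehicle control.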

[9] = target: Acetylcholinesterase (Homo sapiens) (UniProt P22303); test: Acetylcholinesterase (AChE) small molecule antagonists: enzyme-based qHTS assay with human liver microsomes (AID 1347399; calls by dose curve; further: nearly all actives have a fitted effect of over 60% in size); details: Potency: qHTS inhibition; outcome: qHTS inhibition
Method in brief: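 Recombinant human AChE (50 mU/mL in the enzyme mix) and human liver microsomes (0.25 mg/mL final) were preincubated with compound and NADPH (0.25 mg/mL final) for 30 min at 37 C. Acetylthiocholine/DTNB was then added; thiocholine was read colorimetrically after 10 min at room temperature.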

[10] = target: Cytochrome P450 2C9 (Homo sapiens) (UniProt P11712); test: Cytochrome P450 Family 2 Subfamily C Member 9 (CYP2C9) small molecule antagonists: luciferase reporter qHTS assay (AID 1671198); further: series mostly up to about 120 µM; nearly all actives have a fitted effect of over 50% in size
Method in brief: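 P450-Glo proluciferin substrate with CYP2C9 enzyme; 10 min RT preincubation, then NADPH regeneration 1 h at 37C; luciferin detection reagent 20 min RT, luminescence in relative luminescence units.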

[11] = target: Voltage-gated inwardly rectifying potassium channel KCNH2 (Homo sapiens) (UniProt Q12809); test: Human Ether-a-go-go-Related Gene (hERG) channel small molecule antagonists: fluorescence cell-based qHTS assay (AID 1671200); further: nearly all actives have a fitted effect of over 50% in size; further: potency means the concentration at half of the fitted maximal effect
Method in brief: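 Cell line hERG-U2OS; dye FluxOR II, 1 h RT dark; Tl+ stimulus; ex 480/em 540 nm, read each second for 2 min.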

[12] = target: Cytochrome P450 3A4 (Homo sapiens) (UniProt P08684); test: Cytochrome P450 Family 3 Subfamily A Member 4 (CYP3A4) small molecule antagonists: luciferase reporter qHTS assay (AID 1671201); further: nearly all actives have a fitted effect of over 50% in size; further: potency means the concentration at half of the fitted maximal effect
Method in brief: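 Room-temperature assay throughout: 10 min compound–enzyme/substrate preincubation, 1 h reaction after NADPH regeneration solution, 20 min detection. Luciferin formed from proluciferin substrate is quantified by luminescence.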

[13] = target: Cytochrome P450 2C19 (Homo sapiens) (UniProt P33261); test: Cytochrome P450 Family 2 Subfamily C Member 19 (CYP2C19) small molecule antagonists: luciferase reporter qHTS assay (AID 1671197); further: nearly all actives have a fitted effect of over 65% in size; further: potency means the concentration at half of the fitted maximal effect
Method in brief: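 P450-Glo CYP2C19 screening system; proluciferin substrate; DMSO compound stocks; 10 min RT preincubation; NADPH regeneration, 1 h at 37C; luciferin detection reagent, 20 min RT; luminescence as RLU.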

[14] = target: Acetylcholinesterase (Homo sapiens) (UniProt P22303); test: Acetylcholinesterase (AChE) small molecule antagonists: fluorescence cell-based qHTS assay (AID 1347398; calls by dose curve; further: nearly all actives have a fitted effect of over 50% in size); details: Potency: AChE activity; outcome: AChE activity
Method in brief: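 Endogenous acetylcholinesterase of SH-SY5Y neuroblastoma cells is measured in situ. After overnight attachment and 30 min compound exposure, cells receive acetylthiocholine and Thiolite Green; fluorescence is read after 40 min at room temperature.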

[15] = target: Cytochrome P450 1A2 (Homo sapiens) (UniProt P05177); test: Cytochrome P450 Family 1 Subfamily A Member 2 (CYP1A2) small molecule antagonists: luciferase reporter qHTS assay (AID 1671199); further: nearly all actives have a fitted effect of over 50% in size; further: potency means the concentration at half of the fitted maximal effect
Method in brief: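 P450-Glo CYP1A2, 1536-well qHTS: enzyme/proluciferin substrate + cpd (DMSO), 10 min RT; NADPH regen, 1 h RT; detection reagent, 20 min; luminescence, RLU.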

[16] = target: Cytochrome P450 2D6 (Homo sapiens) (UniProt P10635); test: Cytochrome P450 Family 2 Subfamily D Member 6 (CYP2D6) small molecule antagonists: luciferase reporter qHTS assay (AID 1671196)
Method in brief: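 Read-out is luminescence from luciferin formed by CYP2D6 turnover of a proluciferin substrate, recorded as relative luminescence units. Reactions ran 1 h at room temperature after NADPH regeneration solution was added.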

Chain of Acetylcholinesterase (Homo sapiens) (P22303 whole entry, looked up): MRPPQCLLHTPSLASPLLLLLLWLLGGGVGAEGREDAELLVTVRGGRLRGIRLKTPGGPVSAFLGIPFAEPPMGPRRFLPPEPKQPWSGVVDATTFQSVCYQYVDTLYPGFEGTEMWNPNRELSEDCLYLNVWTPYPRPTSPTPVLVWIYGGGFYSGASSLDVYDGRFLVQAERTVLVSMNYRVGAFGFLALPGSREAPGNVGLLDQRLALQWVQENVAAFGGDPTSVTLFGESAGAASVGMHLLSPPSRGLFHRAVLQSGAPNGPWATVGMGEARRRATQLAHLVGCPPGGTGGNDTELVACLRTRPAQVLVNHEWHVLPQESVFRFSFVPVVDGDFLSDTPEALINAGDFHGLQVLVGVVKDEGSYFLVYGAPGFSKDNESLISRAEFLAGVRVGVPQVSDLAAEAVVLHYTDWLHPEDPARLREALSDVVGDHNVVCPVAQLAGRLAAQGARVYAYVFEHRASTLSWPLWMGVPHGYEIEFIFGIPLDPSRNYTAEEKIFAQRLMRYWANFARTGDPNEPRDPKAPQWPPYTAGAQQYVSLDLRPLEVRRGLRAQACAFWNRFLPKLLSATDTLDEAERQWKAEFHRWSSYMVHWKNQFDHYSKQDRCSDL
Chain of Voltage-gated inwardly rectifying potassium channel KCNH2 (Homo sapiens) (Q12809 whole entry, looked up): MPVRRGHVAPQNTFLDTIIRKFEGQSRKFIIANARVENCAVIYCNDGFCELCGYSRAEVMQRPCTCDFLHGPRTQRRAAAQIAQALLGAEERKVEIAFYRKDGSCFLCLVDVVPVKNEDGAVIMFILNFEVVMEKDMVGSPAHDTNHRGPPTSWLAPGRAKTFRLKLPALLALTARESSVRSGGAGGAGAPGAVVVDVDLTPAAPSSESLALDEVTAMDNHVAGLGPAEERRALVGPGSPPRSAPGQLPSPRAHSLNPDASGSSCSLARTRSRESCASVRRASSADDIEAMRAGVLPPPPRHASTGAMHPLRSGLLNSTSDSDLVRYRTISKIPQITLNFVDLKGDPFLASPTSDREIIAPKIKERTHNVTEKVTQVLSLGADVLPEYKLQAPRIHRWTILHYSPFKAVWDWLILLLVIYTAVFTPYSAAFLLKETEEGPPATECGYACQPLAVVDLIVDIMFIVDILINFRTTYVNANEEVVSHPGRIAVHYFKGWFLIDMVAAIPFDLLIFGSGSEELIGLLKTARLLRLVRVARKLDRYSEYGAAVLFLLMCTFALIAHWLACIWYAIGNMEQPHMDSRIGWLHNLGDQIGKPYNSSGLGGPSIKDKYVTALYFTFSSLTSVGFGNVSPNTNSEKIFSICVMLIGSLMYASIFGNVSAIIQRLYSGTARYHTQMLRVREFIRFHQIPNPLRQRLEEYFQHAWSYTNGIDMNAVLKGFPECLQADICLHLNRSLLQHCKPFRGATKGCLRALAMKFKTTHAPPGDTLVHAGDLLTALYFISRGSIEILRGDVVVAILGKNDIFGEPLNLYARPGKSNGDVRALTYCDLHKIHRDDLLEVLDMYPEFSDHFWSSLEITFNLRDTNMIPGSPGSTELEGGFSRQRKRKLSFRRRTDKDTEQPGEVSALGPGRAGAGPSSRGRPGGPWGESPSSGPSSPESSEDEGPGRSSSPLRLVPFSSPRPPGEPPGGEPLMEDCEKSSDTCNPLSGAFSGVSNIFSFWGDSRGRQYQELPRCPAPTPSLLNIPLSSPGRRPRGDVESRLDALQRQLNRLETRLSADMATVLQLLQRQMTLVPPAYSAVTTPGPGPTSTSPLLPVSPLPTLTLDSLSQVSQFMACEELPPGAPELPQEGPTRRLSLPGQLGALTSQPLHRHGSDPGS
Chain of Cytochrome P450 2C9 (Homo sapiens) (P11712 whole entry, looked up): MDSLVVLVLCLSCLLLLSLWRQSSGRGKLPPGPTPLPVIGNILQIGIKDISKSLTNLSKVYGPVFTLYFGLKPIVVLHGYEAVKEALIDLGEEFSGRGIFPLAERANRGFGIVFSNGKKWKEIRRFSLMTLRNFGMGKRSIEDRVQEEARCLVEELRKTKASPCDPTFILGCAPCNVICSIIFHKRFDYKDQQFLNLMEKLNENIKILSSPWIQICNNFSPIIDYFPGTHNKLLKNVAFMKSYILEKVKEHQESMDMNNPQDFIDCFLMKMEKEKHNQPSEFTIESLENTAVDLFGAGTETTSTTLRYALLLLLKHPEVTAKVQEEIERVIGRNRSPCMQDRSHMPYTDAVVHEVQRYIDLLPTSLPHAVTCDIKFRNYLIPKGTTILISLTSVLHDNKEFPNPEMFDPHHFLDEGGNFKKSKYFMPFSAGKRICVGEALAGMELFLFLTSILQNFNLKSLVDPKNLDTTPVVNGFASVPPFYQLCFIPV
Chain of Cytochrome P450 2D6 (Homo sapiens) (P10635 whole entry, looked up): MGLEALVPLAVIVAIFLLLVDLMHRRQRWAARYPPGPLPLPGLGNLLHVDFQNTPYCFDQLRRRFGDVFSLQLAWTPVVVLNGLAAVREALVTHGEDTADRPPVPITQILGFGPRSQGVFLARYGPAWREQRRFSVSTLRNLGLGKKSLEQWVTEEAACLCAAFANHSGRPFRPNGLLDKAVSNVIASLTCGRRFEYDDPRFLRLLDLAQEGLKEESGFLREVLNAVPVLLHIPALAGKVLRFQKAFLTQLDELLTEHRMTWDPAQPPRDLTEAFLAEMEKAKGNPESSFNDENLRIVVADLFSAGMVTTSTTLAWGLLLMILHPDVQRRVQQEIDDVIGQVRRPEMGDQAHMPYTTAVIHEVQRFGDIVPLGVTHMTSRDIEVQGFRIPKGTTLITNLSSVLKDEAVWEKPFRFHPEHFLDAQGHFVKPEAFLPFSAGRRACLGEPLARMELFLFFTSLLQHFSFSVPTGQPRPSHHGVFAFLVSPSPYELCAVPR
Chain of Cytochrome P450 3A4 (Homo sapiens) (P08684 whole entry, looked up): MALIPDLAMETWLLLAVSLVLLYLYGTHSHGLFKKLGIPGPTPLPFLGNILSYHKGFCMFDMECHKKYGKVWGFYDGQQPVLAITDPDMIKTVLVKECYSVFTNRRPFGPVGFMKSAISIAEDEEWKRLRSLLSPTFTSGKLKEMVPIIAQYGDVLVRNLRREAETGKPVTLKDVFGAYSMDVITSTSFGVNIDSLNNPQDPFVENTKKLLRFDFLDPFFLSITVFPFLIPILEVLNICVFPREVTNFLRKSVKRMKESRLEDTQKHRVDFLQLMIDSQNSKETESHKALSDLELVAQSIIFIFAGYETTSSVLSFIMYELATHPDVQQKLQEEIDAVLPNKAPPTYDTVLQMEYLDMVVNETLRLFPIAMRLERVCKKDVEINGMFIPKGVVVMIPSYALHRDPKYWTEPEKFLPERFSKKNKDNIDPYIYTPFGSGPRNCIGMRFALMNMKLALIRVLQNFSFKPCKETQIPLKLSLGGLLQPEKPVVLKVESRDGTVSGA
Chain of Cytochrome P450 2C19 (Homo sapiens) (P33261 whole entry, looked up): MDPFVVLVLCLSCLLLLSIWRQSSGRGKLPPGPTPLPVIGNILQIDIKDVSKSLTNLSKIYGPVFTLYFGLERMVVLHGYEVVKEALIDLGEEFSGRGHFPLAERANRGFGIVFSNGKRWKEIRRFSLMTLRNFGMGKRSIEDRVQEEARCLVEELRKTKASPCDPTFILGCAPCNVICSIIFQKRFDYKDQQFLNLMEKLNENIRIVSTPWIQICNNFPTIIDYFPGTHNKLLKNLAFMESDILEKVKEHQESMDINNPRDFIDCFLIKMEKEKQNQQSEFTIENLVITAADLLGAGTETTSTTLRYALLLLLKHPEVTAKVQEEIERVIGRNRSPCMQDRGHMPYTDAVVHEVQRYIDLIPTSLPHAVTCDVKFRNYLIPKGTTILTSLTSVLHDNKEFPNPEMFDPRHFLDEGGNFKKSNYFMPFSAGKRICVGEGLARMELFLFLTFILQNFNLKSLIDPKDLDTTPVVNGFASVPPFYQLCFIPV
Chain of Cytochrome P450 1A2 (Homo sapiens) (P05177 whole entry, looked up): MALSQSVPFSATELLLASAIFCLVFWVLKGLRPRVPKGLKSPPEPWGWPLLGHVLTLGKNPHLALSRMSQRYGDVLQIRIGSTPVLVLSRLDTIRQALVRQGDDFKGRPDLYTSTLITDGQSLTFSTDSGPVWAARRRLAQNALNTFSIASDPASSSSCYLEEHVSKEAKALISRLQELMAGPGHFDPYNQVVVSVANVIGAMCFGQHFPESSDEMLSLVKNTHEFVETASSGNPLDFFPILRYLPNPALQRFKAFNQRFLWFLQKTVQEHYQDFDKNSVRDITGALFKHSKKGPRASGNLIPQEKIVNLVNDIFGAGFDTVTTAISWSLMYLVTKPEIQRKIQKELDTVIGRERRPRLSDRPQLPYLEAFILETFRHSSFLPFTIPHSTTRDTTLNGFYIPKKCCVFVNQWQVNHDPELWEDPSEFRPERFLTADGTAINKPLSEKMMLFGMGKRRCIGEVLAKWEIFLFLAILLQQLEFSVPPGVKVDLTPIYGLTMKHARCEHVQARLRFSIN
Chain of Nuclear receptor subfamily 1 group I member 2 (Homo sapiens) (O75469 whole entry, looked up): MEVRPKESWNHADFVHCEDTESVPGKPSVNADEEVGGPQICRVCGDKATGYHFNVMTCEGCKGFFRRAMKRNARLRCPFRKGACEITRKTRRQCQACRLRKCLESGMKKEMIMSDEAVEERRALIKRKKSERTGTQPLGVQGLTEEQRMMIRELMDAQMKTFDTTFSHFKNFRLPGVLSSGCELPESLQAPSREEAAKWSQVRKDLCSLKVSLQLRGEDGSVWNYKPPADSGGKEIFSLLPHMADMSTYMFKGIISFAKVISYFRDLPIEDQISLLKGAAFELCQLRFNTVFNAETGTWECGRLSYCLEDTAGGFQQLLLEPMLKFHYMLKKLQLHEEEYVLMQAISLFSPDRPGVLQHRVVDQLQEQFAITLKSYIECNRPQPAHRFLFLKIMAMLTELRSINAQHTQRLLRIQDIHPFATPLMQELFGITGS

| Compound | Potency [1] | outcome [2] | Potency [3] | outcome [4] | Potency [5] | Potency [6] | Potency [7] | Potency [8] | Potency [9] | Potency [10] | Potency [11] | Potency [12] | Potency [13] | Potency [14] | Potency [15] | Potency [16] |
| --- | --- | --- | --- | --- | --- | --- | --- | --- | --- | --- | --- | --- | --- | --- | --- | --- |
| O=c1[nH]c2ccccc2o1 | inactive | inactive | inactive | inactive | inactive | inactive | inactive | inactive | inactive | inactive | inactive | inactive | – | – | – | – |
| O=C(O)C(F)(F)C(F)(F)C(F)(F)C(F)(F)C(F)(F)C(F)(F)F | inactive | inactive | inactive | inactive | inactive | inactive | – | inactive | inactive | – | inactive | inactive | inactive | – | – | – |
| CC(=NC#N)N(C)Cc1ccc(Cl)nc1 | inactive | inactive | inactive | inactive | inactive | inactive | – | inactive | inactive | – | inactive | inactive | – | inactive | inactive | – |
| CCC(C)(C#N)N=NC(C)(C#N)CC (stereo not drawn) | inactive | inactive | inactive | inactive | inactive | inactive | inactive | inactive | inactive | inactive | inactive | inactive | – | – | inactive | inactive |
| CC(C)N(Cc1ccccc1)C(=O)C(C)(C)C | inactive | inactive | inactive | inactive | inactive | inactive | inactive | inactive | inactive | – | inactive | inactive | 20 µM (active) | – | – | inactive |
| CN(C)C1CCCCC1 | inactive | inactive | inactive | inactive | inactive | inactive | inactive | inactive | inactive | inactive | inactive | inactive | inactive | – | – | inactive |
| O=C(NC(=O)c1c(F)cccc1F)Nc1cc(Cl)c(F)c(Cl)c1F | inactive | inactive | inactive | inactive | inactive | inactive | inactive | – | inactive | – | inactive | inactive | 69.2 µM (active) | inactive | 30.9 µM (active) | inactive |
| CCNc1nc(Cl)nc(NC(C)(C)C)n1 | inactive | inactive | inactive | inactive | inactive | 30.6 µM (active) | inactive | inactive | inactive | – | inactive | – | 35.6 µM (active) | – | 11.2 µM (active) | inactive |
| Cc1cccc2sc3nncn3c12 | inactive | inactive | inactive | inactive | inactive | 34.4 µM (active) | 39.9 µM (active) | – | inactive | inactive | inactive | 20 µM (active) | inactive | – | 31.7 µM (active) | – |
| C[N+]1(C)CCCCC1 | inactive | inactive | inactive | inactive | inactive | inactive | – | – | – | – | inactive | inactive | inactive | – | – | inactive |
| O=C(Cl)C(Cl)(Cl)Cl | inactive | inactive | inactive | inactive | inactive | 43.5 µM (active) | inactive | – | inactive | inactive | inactive | inactive | inactive | inactive | inactive | – |
| CCC(CC)(CNC(=O)CCCO)c1cccc(OC)c1 | inactive | inactive | inactive | inactive | inactive | inactive | inactive | – | inactive | – | inactive | – | 7.76 µM (active) | – | inactive | – |
| CC[C@@H](CO)NC(=O)[C@@H]1C=C2c3cccc4[nH]cc(c34)C[C@H]2N(C)C1 | inactive | inactive | inactive | inactive | inactive | inactive | 17.4 µM (active) | – | inactive | – | inactive | – | – | – | – | – |
| CC(Cc1ccccc1)NCCCCl (stereo not drawn) | inactive | inactive | inactive | – | inactive | inactive | inactive | inactive | inactive | inactive | 15.1 µM (active) | – | inactive | inactive | inactive | – |
